Source: PubChem (National Center for Advancing Translational Sciences (NCATS))
Rows were chosen to be rich in hits. Some 5.2% of all compounds tested hit in one or more screens of this group.
Tau fluor counter: counter-screen for tau fibril formation inhibitors. hit rate 0.93% among 280,000. Potency, µM (titrated, usually from 57.7 µM). tau K18 P301L Alexa594 fluorescence, heparin fibrillization. AID 1463; further: nearly all actives have a fitted effect of over 55% in size
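Human K18 P301L tau (15 uM unlabeled plus 0.24 uM Alexa 594-labeled, final) in 100 mM sodium acetate pH 7 was mixed with compound and 20 uM heparin and incubated 6 hr at 37 C.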
Sfp PPTase inh: blocks B. subtilis Sfp PPTase activity. Biochemical Sfp PPTase activity, qHTS. Q9F4F7. AID 1490. hit rate 3.5% among 310,000. Potency, µM, hits mostly inhibitors;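 further: the enzyme is Sfp with the accession as filed and its product quenches rhodamine fluorescence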
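Fluorescence-quenching assay: 15 nM Sfp-PPTase preincubated 15 min at room temperature with compound, then 5 uM rhodamine-CoA and 12.5 uM BHQ-2-labelled YbbR peptide added. Fluorescence (ex 525/em 598 nm) read at start and after 30 min; difference gives rate.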
Tau fibril ThT: tau fibrillization inhibition (ThT binding); P10636; recombinant tau K18 P301L (four-repeat tau fragment), heparin-induced fibrillization, ThT fluorescence; Potency, µM (series often up to 57.4 µM), usual class: inhibitors; hit rate 2.1% among 270,000; AID 1460; further: nearly all actives have a fitted effect of over 55% in size
Target sequence (P10636 561-689 P618L limits assumed): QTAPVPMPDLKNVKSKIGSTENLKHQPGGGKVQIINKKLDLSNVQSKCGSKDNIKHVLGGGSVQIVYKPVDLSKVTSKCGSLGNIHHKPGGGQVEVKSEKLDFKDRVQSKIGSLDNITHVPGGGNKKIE
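Heparin-induced (20 uM) aggregation of recombinant human K18 P301L tau, 15 uM unlabeled with 0.24 uM labeled, pH 7 acetate buffer, 6 hr at 37 C with compound. Fibrils quantified by 30 uM ThT fluorescence after 1 hr ambient incubation.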
FBPA coupling cs: counter-screen for Giardia aldolase inhibitors: coupling enzyme system. coupling enzyme system counterscreen, AmpLite Red fluorescence. activity change, negative = inhibition, % at 58.2 µM, hits read low. hit rate 0.67% among 290,000; in the data active means activity change below about -30%
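Final compound at 57.5 uM, incubated 10 min at RT with coupling enzyme reagent (glyceraldehyde-3-phosphate), then 20 min with substrate and AmpLite Red detection. Fluorescence read at 525/598 nm; tests interference with the coupling assay, not aldolase inhibition.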
Tau fibril FP: inhibitors of human tau fibril formation | AID 1468 | P10636 | K18 P301L tau heparin fibrillization, Alexa594 FP, 6 h | hit rate 0.39% among 280,000 | Potency, µM (series often up to 57.7 µM), usual class: inhibitors; further: nearly all actives have a fitted effect of over 55% in size
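FP of Alexa 594-tau after heparin (20 uM) induction. Substrate: human K18 P301L, 15 uM unlabeled, 0.24 uM labeled. Buffer 100 mM sodium acetate pH 7. 6 hr, 37 C.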
A number is an active result; n = inactive; u = inconclusive; x = no result given; [ ] = remark or other dose. Unless noted, the call rests on the fitted dose curve; in most records, active means well fitted curve in the direction sought with a large enough effect; inconclusive means small, poorly fitted or top-dose-only effect, or another doubt; inactive means no such curve, though single readings can be large; an effect the other way counts as inactive or inconclusive.

SMILES	Tau fluor counter	Sfp PPTase inh	Tau fibril ThT	FBPA coupling cs	Tau fibril FP
N#CC1=C(N)SC(N)=C(C#N)C1CCc1ccccc1	n	u	u	n	n
COc1ccccc1-c1nccc(NCc2ccccc2)n1	x	n	x	n	x
COc1ccc(-c2cn3cc(C)ccc3n2)cc1F	n	n	u	-34.4	n
O=C(Cc1ccc([N+](=O)[O-])cc1)N1CCN(c2ccc([N+](=O)[O-])cc2)CC1	x	n	x	n	x
O=C(/C=C/Nc1ccccc1C(=O)O)c1cccs1	n	n	u	n	n
CCOC(=O)c1c(C)c(C(=O)NCc2ccc(Cl)cc2)c(C)n1CC	n	x	n	x	n
Cc1ccc(Cl)cc1NC(=O)C1CCN(C(=O)c2cnn(-c3ccccc3)c2-n2cccc2)CC1	n	x	u	x	n
COc1ccc(C2c3sc(=O)[nH]c3SC3C(=O)N(c4ccccc4)C(=O)C32)cc1 (stereo unspecified)	n	n	u	n	n
Fc1cc2[nH]c(=S)[nH]c2c(Br)c1N1CCSCC1	x	50.1µM	x	n	x
CC(=O)c1ccc(C2CC34CNS(=O)(=O)C3CC2O4)cc1 (stereo unspecified)	x	n	x	n	x
N#Cc1c(N(CCO)CCO)nc(N)c2c(N)nc3c(c12)CC(=O)N3Cc1cccs1	u	n	16µM	-31	u
CC(C)OC(=O)CSc1nc(N)c(C#N)cc1C#N	n	n	u	n	n
Cc1nn(CCC(=O)Nc2ccccc2Br)c(=O)c2nn(-c3ccccc3)c(C)c12	n	x	n	x	n
CSC(=NC#N)N1CCN(c2ccc([N+](=O)[O-])cc2)CC1	n	n	2µM	n	n
CC(C)(C)/C(O)=C/c1nc2cc(Cl)ccc2oc1=O	n	u	n	n	n
O=C(Nc1cccc2ccccc12)c1cn(-c2ccccc2)nc1-c1cccs1	n	n	n	x	u
CO/C=C\C=C/c1nnn(-c2ccc(Cl)cc2)n1	n	4.5µM	n	n	n
Nc1c(C(=O)NCc2ccccc2)nnn1Cc1cccc(Br)c1	n	x	n	x	n
COCCN(C(=S)Nc1c(C)cc(C)cc1C)C(C)c1cccs1 (stereo unspecified)	n	50µM	n	n	n
O=C(O)CCSc1ccc([N+](=O)[O-])cc1[N+](=O)[O-]	n	44.7µM	u	n	n
O=[N+]([O-])C1=CC=C2C(=NC3(CCCCC3)N2O)C1=NCCO	n	40µM	n	-53	n
O=C1c2ccccc2C(=O)c2c(O)ccc(O)c21	n	u	u	n	u
CCCCCOc1ccc(/C(C)=N/NC2=NCCN2)cc1	x	n	x	n	x
Oc1ccc(C=Nc2ccc(N3CCOCC3)cc2)c(O)c1	u	n	16µM	n	u
O=C(N/N=C/c1c[nH]c2ccccc12)c1ccn(Cc2ccc(Cl)cc2Cl)n1	13µM[quencher]	n	u	n	n
SMILES	Tau fluor counter	Sfp PPTase inh	Tau fibril ThT	FBPA coupling cs	Tau fibril FP
CCS(=O)(=O)NCc1ccc2[nH]c3c(c2c1)CCCC3	u	n	n	-44.2	n
CC1(OC(=O)C2CCCC2)C(=O)C=C2C=C(c3ccsc3)N(Cc3ccc4c(c3)OCO4)C=C2C1=O (stereo unspecified)	n[11.6 µM]	n	u	n	n[11.6 µM]
COc1cccc(/C=C/c2nc(C#N)c(NCCc3ccc(OC)c(OC)c3)o2)c1	13µM[quencher]	x	u	x	u
CCc1ccc2[nH]c(=O)c(CN(CC3CCCO3)C(=S)NCc3ccco3)cc2c1 (stereo unspecified)	n	3.5µM	x	n	u
CCn1c(SCC(=O)N/N=C/c2ccc(C)o2)nnc1-c1ccc(C(C)(C)C)cc1	n	n	n	n	n
CCOC(=O)N1C/C(=C\c2ccccc2)C(=O)/C(=C/c2ccccc2)C1	n	n	14.1µM	n	u
N#Cc1cc(Cl)c(N2CCOCC2)cc1C#N	n	n	n	n	n
Cc1cc(C)c(C(=O)CSC2=NC(N)=C(C#N)C3(CCCCC3)C2C(N)=O)cc1C (stereo unspecified)	u	n	28µM	n	u
COc1ccc(CC(=O)NCCc2csc(-c3cccc(C)c3)n2)cc1	n	x	n	x	n
CCOC(=O)c1c(NC(=O)c2cc(-c3cccc(OC)c3)on2)sc2c1CCCC2	n	x	u	x	n
